Results taken from ChEMBL document CHEMBL4513216, “Probing the Open Global Health Chemical Diversity Library for Multistage-Active Starting Points for Next-Generation Antimalarials” (ACS Infect Dis, 2020).
Out of some 69,000 compounds screened, about 8,600 (12%) showed an effect of 50% or more. Shown is part of a subset that was picked to be rich in strong results.

Test system: Plasmodium berghei
Assay: Screen against P. berghei liver stage (PbLuc), transformed with Luciferase, at 10uM
Type: functional, HepG2
Settings: tested at 10 uM

Row | Compound | INHIBITION [%]
1 | O=C(NC[C@]1(O)CN(Cc2ccc(F)cc2)C[C@H]1O)c1ccccn1 | 18.9
2 | COc1cccc2c1OCC(NCc1cnn(-c3ccccc3F)c1)C2 (stereo not given) | 53.8
3 | Cc1ccc(S(=O)(=O)NC(C)(C)CN)c(F)c1 | -21.8
4 | COCCNc1ccccc1CNC(=O)C1CCCOC1 (stereo not given) | 35.1
5 | O=C(NCCNc1ncccn1)N1CCN(C2CCCC2)CC1 | 21.6
6 | CC(C)N(CCO)C(=O)C1CCC(=O)N(CCc2cccc(F)c2)C1 (stereo not given) | 56.6
7 | Cc1cnn(CCNCC(O)c2ccc(C(F)(F)F)cc2)c1 (stereo not given) | 23.3
8 | COC(=O)C1CCCCN1C(=O)c1cn(C/C=C/c2ccccc2)nn1 (stereo not given) | 9.79
9 | O=C(NCCN1CCCCCC1=O)c1ccc(=O)[nH]n1 | 33.7
10 | O=C(Nc1cccc(F)c1)C1=NOC2(CCNCC2)C1 | -2.41
11 | O=C(NCCN1CCC(c2cccs2)CC1)c1ccc(F)cc1Cl | 56.6
12 | c1ccc(-c2nnn3c2COC(CNCC2CC2)C3)cc1 (stereo not given) | 42.7
13 | N#Cc1ccccc1CN1CCC(c2nccn2CC(N)=O)CC1 | -15.3
14 | CCC(O)CN1CCN(C(=O)c2ccn(C)c(=O)c2)CC1 (stereo not given) | 13.3
15 | CSC1(CNC(=O)CCc2ccc(Cl)s2)CCOCC1 | -19.1
16 | CCn1nc(C)c(CN(Cc2ccccn2)Cc2ccccc2Cl)c1C | 50.8
17 | CCc1[nH]ncc1C(=O)N1CCCC(n2ccnc2C)C1 (stereo not given) | 7.12
18 | COc1cccc(C2CN(CCc3ccncc3)CCO2)c1 (stereo not given) | 10.5
19 | Cc1ccc(CN2CCC3(C2)C(=O)N(CC(C)C)c2ccccc23)s1 (stereo not given) | 65.1
20 | CC(C)c1nc(C(=O)N2CCOCC2CC(=O)c2ccco2)cs1 (stereo not given) | 37.4
21 | Cc1cccc(COc2ccc(C(C)N)cc2)c1 (stereo not given) | 83
22 | Cn1c(C(=O)Nc2nc[nH]n2)cc2ccccc21 | 41.9
23 | Cc1ncsc1-c1cc(C(=O)NCCO)ccn1 | 42.6
24 | Cc1nc(N2CCCC2)ccc1NCc1ccccn1 | 42.3
25 | Cc1cc(C)n(CC2CCCN2CCCS(C)(=O)=O)n1 (stereo not given) | 3.5625
26 | COc1ccc(NC(=O)C2CC(=O)N(C)C2)cn1 (stereo not given) | 45.7
27 | CN(Cc1ccco1)C(=O)C1CCCc2ccccc21 (stereo not given) | 50.5

Row | Compound | INHIBITION [%]
28 | CCc1cc(CN(C)C(=O)c2cnon2)on1 | -40.6
29 | CN1C[C@@H](N)C[C@H]1C(=O)N1CCC(Cc2ccc(F)cc2)CC1 | 58.1
30 | O=C(NCCNc1ncccn1)N1CCCC1c1ccncc1 (stereo not given) | 11.8
31 | COCCCNS(=O)(=O)c1ccc(N2CCCCS2(=O)=O)cc1 | 73.4
32 | CC(C)c1noc(CN2CCC(c3ccnn3CCO)CC2)n1 | -24.2
33 | CN(C)Cc1ccnc(C2CN(Cc3c(F)cccc3F)CCO2)n1 (stereo not given) | 8.53
34 | O=C(Nc1cccnc1N1CCSCC1)c1cc2c(s1)CCCCC2 | 19.8
35 | CN(Cc1ccc2c(c1)OCCO2)C(=O)NCCc1cnn(C)c1 | 47.6
36 | CC(C)COCCC(=O)Nc1ccc2oc(=O)n(CCN(C)C)c2c1 | -3.08
37 | CCc1nc2c(N3CCC4(CC3)CNC(=O)C4)ncnc2o1 | 9.91
38 | Cn1ncc(C(=O)OCC2CCN(c3ccccc3)C2)c1C(F)F (stereo not given) | 9.96
39 | Cc1ccc(CN2CCC3(CC(C(=O)NC4CCC4)=NO3)C2)o1 (stereo not given) | 56.7
40 | O=C(CCc1cccnc1)N1CCC2(CCN(CC3CCCC3)C2)C1 (stereo not given) | -7.2
41 | Cc1cc(-c2nccs2)nc(C2CCN(Cc3ccc(F)cc3)CC2)n1 | 52.7
42 | CN(C)c1cccc(C2CCN(c3ncccn3)CC2)n1 | 48
43 | Cc1ccc(C(=O)N2CCO[C@H]3[C@H](OCCN(C)C)CC[C@@H]32)cn1 | -9.26
44 | COc1ncccc1NC(=O)NC1CCCN(c2ncccn2)C1 (stereo not given) | -19.9
45 | Cc1nn(C)c2c(NCCCn3cccn3)nc(C(C)C)nc12 | 62.3
46 | NCC1Cc2cc(-c3nccc(N4CCC(O)CC4)n3)cc(F)c2O1 (stereo not given) | 20.5
47 | CN(C)c1nc2sc(C(=O)N3CCN(C(=O)OC(C)(C)C)CC3)cc2s1 | -9.39
48 | Cc1noc(C)c1-c1cncc(CC2CCN(C(=O)c3cc[nH]n3)C2)n1 (stereo not given) | 22
49 | O=C(N1CCCC1)N1CCO[C@H]2[C@@H](Oc3ccccn3)CC[C@@H]21 | 35.3
50 | CSc1ccsc1C(=O)N1CCN(CC(C)(C)O)CC1 | 25.3
51 | O=C(c1cccnc1)N1CCC2(CC1)COCCN(c1ncccn1)C2 | 16.8
52 | CCn1ncc2c1C(COC)N(C(=O)Cc1cccs1)CC2 (stereo not given) | 25.8
53 | CC(C)(C)NC(=O)COc1ccc(CNCCOc2ccccn2)cc1 | 18.6
54 | Cc1ccc(-n2cc(C)cn2)c(NC(=O)NC2(C)CCOC2)c1 (stereo not given) | 56.3

Row | Compound | INHIBITION [%]
55 | CCOCc1cnc2n1CCN(C(=O)Cc1ccco1)C2C (stereo not given) | 10.5
56 | c1cncc(CN2CCCC(Nc3ncnc4c3CCNCC4)C2)c1 (stereo not given) | 20.9
57 | CC(C)(C)c1n[nH]c(C2CN(C(=O)c3cc(Cl)c[nH]3)CCO2)n1 (stereo not given) | 19.7
58 | O=C(CCc1nnc(-c2ccccc2)o1)N1CCN(CC2CC2)CC1 | -17
59 | Cn1ccnc1CN1CCC2(CC1)CC(N1CCCC1)c1ccccc12 (stereo not given) | 24.6
60 | COc1cc(CNCCc2nc(C)cs2)cc2c1OCCO2 | 31
61 | COc1ccc(OC)c(Sc2ncccc2C(=O)NCC2CC2)c1 | 23.3
62 | COCC1CN(CC2CC2)Cc2nn(C)cc21 (stereo not given) | 55.7
63 | CCS(=O)(=O)c1ccccc1N1CCC(NC(=O)C(C)C)CC1 | -25.8
64 | CCN(CC)CCCNCc1cc2cccc(C)c2[nH]c1=O | -36.4
65 | CC(C)n1ncc2cc(NC(=O)N3CCC(C(N)=O)C3)cnc21 (stereo not given) | 7.08
66 | CCn1c(N)nc2cc(C(=O)NCCc3ccncc3)cnc21 | -20
67 | CCc1nc(CN(C)C(=O)c2ccc(OCCCOC)nc2)cs1 | 82.5
68 | NC(=O)CN1CCC(c2cc(C(F)(F)F)n3ccnc3n2)CC1 | 30.8
69 | Cc1ncsc1C(=O)Nc1cccc(OCC(F)F)n1 | 17.4
70 | Cc1ccn(-c2ccnc(N3CCC(N4CCCCC4)CC3)n2)n1 | -13
71 | COCCN1CCc2ncnc(OC(C)C)c2CC1 | 37.5
72 | O=C(CCN1CCCCO1)NCc1cn2c(n1)SCC2 | 78.4
73 | Cn1cc(C(=O)N2CCCC(c3ncc[nH]3)C2)cn1 (stereo not given) | -24.9
74 | CCc1c(C(=O)N2CCN(c3cnccn3)CC2)cnn1C(C)(C)C | -0.219
75 | COCC(=O)N1CCC2(CC1)CC(OC)c1ccc(F)cc12 (stereo not given) | 42.1
76 | Cn1cc(CN2CCc3c(nc(-c4ccccn4)[nH]c3=O)C2)cn1 | 26.7
77 | COc1ccccc1CCNC(=O)N(C)C(C)CS(C)(=O)=O (stereo not given) | 38.7
78 | CCCN(C(=O)c1cccnc1)c1nc2c(s1)CCc1c-2cnn1C | 78.2
79 | Cc1nc(CN2CCCN(Cc3nc4ccccc4o3)CC2)no1 | -24.7
80 | Cn1ccnc1CN1CCc2ncnc(N3CCCC(C#N)C3)c2CC1 (stereo not given) | 11.3
81 | O=C(CCC1CCCC1)N1CCC(c2ncc3c(n2)CCNC3)CC1 | 73.4

Row | Compound | INHIBITION [%]
82 | CCN(CC)C(=O)CSc1nc2nc(C)ccc2o1 | -4.76
83 | CN1CCC(CN(C)C(=O)c2cc(C3CCCN3C)ccn2)CC1 (stereo not given) | -12.9
84 | Cc1ccc(C(C)NC(=O)CCc2cnn(C)c2)cc1F (stereo not given) | 33
85 | Cc1cnc(N2C(=O)CSC2c2ccc(N(C)C)cc2)s1 (stereo not given) | 39.9
86 | CC(=O)N1CCN(C(=O)CCCc2nc(C(C)C)no2)CC1 | -8.61
87 | CN(C)Cc1ccnc(C2CCCN2Cc2ccc(F)cn2)n1 (stereo not given) | 63.4
88 | Cc1cc(C)n(CC(=O)N2CCCC2c2cc3cccnc3[nH]2)n1 (stereo not given) | 9.05
89 | COc1cc(N2CCC(c3nccn3CCCN(C)C)CC2)nc(N)n1 | -10.9
90 | CN(C)C(=O)c1cnc2n1CCN(Cc1ccncc1)C2 | 24.1
91 | CN1CCN(Cc2nnc(C3CCN(S(C)(=O)=O)CC3)n2C)CC1 | -14.3
92 | CC(C)Oc1ncc(C(=O)N2CCC(CC(N)=O)CC2)cc1Cl | 16.9
93 | COc1c(C2CCCN2CC(=O)Nc2cc(C)on2)c(C)nn1C (stereo not given) | -102
94 | Cc1nn(C)c(N2CCOCC2)c1CNCc1ccc(N(C)C)nc1 | 51.1
95 | Fc1cccc(-c2nccnc2C2CCCNC2)c1 (stereo not given) | 8.72
96 | CN(C(=O)c1cccc(C#N)c1)c1nnc(C2CCOC2)s1 (stereo not given) | 24.45
97 | CC1c2ncc(Cn3cncn3)n2CCN1C(=O)c1ccsc1 (stereo not given) | 52
98 | O=C(C1CCC1)N1C2CCC(O)(CC2)C1CN1CCOCC1 (stereo not given) | 16.2
99 | CCc1nc(C(=O)N(C)CC(=O)N(C)C)nn1-c1ccccc1Cl | 27.9
100 | CN1CC(=O)N(c2ccccc2)CC12CCN(Cc1cccnc1)C2 (stereo not given) | 8.47
101 | O=C(c1cnc[nH]1)N1CCC(Oc2cccnc2)CC1 | 55.9
102 | Cc1oncc1C(=O)NCC1(O)CCc2ccccc2C1 (stereo not given) | 67.1
103 | Cc1nnc(NC(=O)CN(C)C2CCCN(c3cccnn3)C2)s1 (stereo not given) | 12.7
104 | CO[C@H]1CCN(S(=O)(=O)c2cccs2)[C@H]1Cc1cccnc1 | -5.05
105 | O=C(c1ccnnc1)N1CCC2(CC1)CCN(C(=O)c1cccnc1)C2 | 16.8
